Results reported in PubChem BioAssay AID1531 (NMMLSC, 2009).
Screen size: about 290,000 compounds; about 3,300 (1.1%) were called active. No stated cut-off is given here; in the data, active means binding response below about 67% or above about 130%; inconclusive means no clear call, values can overlap the other calls; inactive means in between. For the sample, actives were picked, then their nearest neighbours and some compounds at random.

Each compound was assayed against Mitogen-activated protein kinase kinase kinase 2 (Homo sapiens) (UniProt Q9Y2U5) (assay: wildtype MEKK2 PB1-MEK5 interaction, increase or decrease – biochemical, multiplex bead flow cytometry, Alexa488-MEK5, primary screen (AID 1531)). Conditions: Alexa488-MEK5 binding to MEKK2 WT, at 10 µM, actives lie on both sides.

| SMILES | binding response (% of control) |
| --- | --- |
| CCOc1ccccc1-c1cc(C(=O)N/N=C(\C)c2cccnc2)c2ccccc2n1 | 92% (inactive) |
| CCCC[C@@H]1CN=C(N)N1CCc1cccc(F)c1 | 107% (inactive) |
| CCCCOC(=O)Cn1c(=O)n(CC(=O)OCCCC)c2cc(C)ccc21 | 97% (inactive) |
| COc1ccc(/C=N/N=C2/C(=O)Nc3ccccc32)cc1O | 98% (inactive) |
| O=C(NCCc1c[nH]c2ccccc12)C1CCN(Cc2ccc(Br)cc2)CC1 | 125% (inactive) |
| CC(C)c1ccccc1OCC(O)CN(CC(O)COc1cccc2ccccc12)C(C)C (stereo unspecified) | 181% (active) |
| CC(=O)c1cc(CN2CCC(C(=O)Nc3cccc(-c4cscn4)c3)CC2)cs1 | 116% (inactive) |
| COc1ccc(OCC(=O)NNC(=O)c2cccc(C)c2)cc1 | 93% (inactive) |
| COC(=O)c1c(-c2ccsc2)oc2ccc(-c3cc(OC)c(OC)c(OC)c3)cc12 | 96% (inactive) |
| CC1CCCC(C)N1C(=O)CSc1nnnn1C1CCCC1 (stereo unspecified) | 100% (inactive) |
| C#CCOCCOCCOCCNc1nc(N2CCN(C(=O)[C@H](CCCCN)n3cc([C@@H](N)C(C)CC)nn3)CC2)nc(N2CCN(C(=O)[C@H](Cc3ccc(O)cc3)n3cc([C@@H](N)C(C)CC)nn3)CC2)n1 (stereo partly specified) | 211% (active) |
| O=C(Nc1cccc(Cl)c1)c1cc(S(=O)(=O)N2CCCCC2)c[nH]1 | 100% (inactive) |
| CS(=O)(=O)Nc1cccc(C2=NN(S(=O)(=O)c3ccccc3)C(c3cccs3)C2)c1 (stereo unspecified) | 94% (inactive) |
| CN(C)c1nc(Nc2ccc(Cl)c(Cl)c2)nc(N(C)C)n1 | 98% (inactive) |
| COC(=O)c1ccc(Nc2ncnc3sccc23)cc1 | 102% (inactive) |
| COc1ccc(CNC(=O)C2CCN(S(=O)(=O)N3CCOCC3)CC2)cc1 | 100% (inactive) |
| CCN1CCN(CCNC(=O)c2ccc(/C=C3/Sc4ccccc4N(Cc4cccc(C)c4)C3=O)cc2)CC1 | 220% (active) |
| S=C(Nc1cccnc1)Nc1ccccn1 | 99% (inactive) |
| CCn1c(NCCc2ccc(OC)c(OC)c2)nc2c1c(=O)n(C)c(=O)n2C | 102% (inactive) |
| Cc1[nH]c(=O)c(C(=O)/C=C/c2ccccc2)c2c1CCCC2 | 101% (inactive) |
| CC(C)(c1ccccc1)c1ccc(OCCN)cc1 | 117% (inactive) |

| SMILES | binding response (% of control) |
| --- | --- |
| CN(C)c1ccc(/C=C2\NC(=S)N(Cc3ccccc3)C2=O)cc1 | 72% [inhibitor] (active) |
| COCCNC(=S)N/N=C/c1c(C)[nH]c2ccccc12 | 24% (active) |
| CC(=O)N[C@H]1[C@H]([C@H](O)[C@H](O)CO)OC(C(=O)O)=C[C@@H]1O | 106% (inactive) |
| CCn1c(SCC(=O)Nc2ccc3c(c2)OCCO3)nnc1-c1ccncc1 | 106% (inactive) |
| CCOc1ccc(N(CC(=O)NCCOc2ccccc2OC)S(=O)(=O)c2ccccc2)cc1 | 104% (inactive) |
| Cc1ccc(OCC(O)CN2CCN(CC(O)COc3ccc(C)cc3Cl)CC2)c(Cl)c1 (stereo unspecified) | 134% (active) |
| O=C(c1cccc([N+](=O)[O-])c1)N1CCN(C(=O)c2ccco2)CC1 | 99% (inactive) |
| CCOc1ccc(C(=O)NCCCN2CCCC2=O)cc1 | 112% (inactive) |
| Cc1ccc(-n2ncc(C(=O)NC3CC3)c2C2CCN(C(=O)OC(C)(C)C)CC2)c(C)c1 | 96% (inactive) |
| CCCOc1ccc(Cc2c(O)nc(N)[nH]c2=O)cc1C | 105% (inactive) |
| O=c1[nH]cccc1-c1nc2ccccc2n1Cc1ccc(Cl)cc1 | 105% (inactive) |
| CCOC(=O)CSc1nc2ccc(C)cc2n2cnnc12 | 96% (inactive) |
| C(=N\N1CCN(c2ccccn2)CC1)/C1=C(N2CCOCC2)C(=C/c2ccccc2)/CC1 | 104% (inactive) |
| CCOc1ccc(N=C2SC(C(=O)O)CC(=O)N2C)cc1 (stereo unspecified) | 92% (inactive) |
| CNC(C)C#Cc1ccc2sc3cc(OC)c(OC)cc3c(=O)c2c1 (stereo unspecified) | 136% (active) |
| CN(C)CCCNC(=S)N1CCC(c2nc3ccccc3[nH]2)CC1 | 116% (inactive) |
| O=C(NCc1ccccc1Cl)NC(=O)c1csc([N+](=O)[O-])c1 | -14% [inhibitor] (active) |
| CCC(=C/c1sc2ccc3ccccc3c2[n+]1C)/C=C1\Sc2ccc3ccccc3c2N1C | 9% [inhibitor] (active) |
| COc1cccc(OCCCN2CCCCCC2)c1 | 102% (inactive) |
| Clc1ccc2nc(-c3ccccc3)nc(C(Cl)Cl)c2c1 | 90% (inactive) |
| Cc1cn(COC/C=C/c2ccccc2)c(=O)[nH]c1=O | -7% [inhibitor] (active) |

| SMILES | binding response (% of control) |
| --- | --- |
| Cc1ccc2c(C)c(C(=O)N3CCN(c4ccncc4)CC3)oc2c1C | 159% (active) |
| O=C(NCCN1CCOCC1)c1ccc(/C=C2\Sc3ccccc3N(Cc3ccc(F)cc3)C2=O)cc1 | 128% (inactive) |
| COC(=O)CN1C(=O)C(C)(C)Oc2ccc(C(=O)Nc3cccc(OC)c3)cc21 | 108% (inactive) |
| CCCCN(CCCC)CCCNC(=O)CN1C(=O)COc2ccc(S(=O)(=O)N3CCC(C)CC3)cc21 | 96% (inactive) |
| COc1ccc(C=Nc2cccc3ncccc23)cc1 | 81% (inactive) |
| O=C(NCC(=O)N(c1ccccc1)C(C(=O)NCC1CCCO1)c1ccccc1)c1cccs1 (stereo unspecified) | 103% (inactive) |
| C#CCOCCOCCOCCNc1nc(N2CCN(C(=O)[C@H](CCC(=O)O)n3cc(C(N)CO)nn3)CC2)nc(N2CCN(C(=O)[C@H](CCCCN)n3cc(C(N)CC(C)C)nn3)CC2)n1 (stereo partly specified) | 69% (inactive) |
| COc1ccccc1N1CCN(c2nc(C)cc(=O)[nH]2)CC1 | 107% (inactive) |
| CCOC(=O)Nc1ccc2c(c1)N(C(=O)CCCl)c1ccccc1[S@]2=O | 107% (inactive) |
| CN(C)CC(O)COc1ccc(C(C)(C)c2ccc(OCC(O)CN(C)C)cc2)cc1 (stereo unspecified) | 225% (active) |
| CN(CC1CCCO1)S(=O)(=O)c1ccc(C(=O)Nc2ccc(F)cc2)cc1 (stereo unspecified) | 98% (inactive) |
| CC(=O)N1c2ccc(S(=O)(=O)N3CCC(C(=O)N4CCN(c5ccccc5)CC4)CC3)cc2CC1C (stereo unspecified) | 102% (inactive) |
| Cc1ccccc1OCC(O)CN1CCN(c2ccccn2)CC1 (stereo unspecified) | 99% (inactive) |
| O=C(CN1CCN(c2ccccn2)CC1)NC1CCCCC1 | 104% (inactive) |
| N#CCSc1nc(-c2ccccc2)nc2ccc(F)cc12 | 100% (inactive) |
| CC1CN(C(=O)CCC(=O)NC2CCN(Cc3ccccc3)CC2)c2ccccc2O1 (stereo unspecified) | 107% (inactive) |
| CC(=O)N(CCCN(C)C)c1nc2ccc(C)cc2s1 | 104% (inactive) |
| Cc1ccc(NC(=O)CN(C)CC(=O)Nc2cccc(F)c2)cc1[N+](=O)[O-] | 97% (inactive) |
| Nc1ccn(C2CC(O)C(CO)O2)c(=O)n1 (stereo unspecified) | 105% (inactive) |
